# This is part of a sample that, as a whole, favours compounds with a hit. Of some 83,000 tested, about 20% had one in any assay.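 Single-concentration screen, 48 h exposure, 96-well plates. Endpoint: percent growth. Below 10 = active.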 A number with no mark means an inactive call. Active and inactive are the calls of the source.
# Test system: HL-60(TB) leukemia
# Assay: NCI-60 one-dose screen, 48 h (100 = growth as untreated, 0 = no growth, -100 = all killed)
# Conditions: 10 µM unless noted
row,SMILES,growth
1,CCOc1cc(Cl)c(C(C)NC(=O)c2cccc(OC)c2)cc1OCC (stereo not given),-32.8% (active)
2,NCC(O)C(O)C(O)C(O)CO (stereo not given),114%
3,c1nc2ccc(-c3cc4ccc5[nH]ncc5c4c4c3CCCC4)cc2[nH]1,30.9%
4,COc1ccccc1/C=C1\COc2ccc(O)cc2C1=O,1.08% (active)
5,COc1c(C2CC(=O)Nc3c2cnn3Cc2ccco2)cc2c(c1OC)OCO2 (stereo not given),-25.8% (active)
6,O=C(Nc1ccc(Cl)cc1)Oc1c(Cl)c(Cl)c(Cl)c(Cl)c1Cl,98.5%
7,CC[C@]12C=CCN3CC[C@@]4(c5ccc(OC)cc5N(C)[C@H]4[C@@](O)(C(=O)OC)[C@@H]1OC(=O)CCC[P+](c1ccccc1)(c1ccccc1)c1ccccc1)[C@@H]32,-53.1% (active)
8,CC(=O)Nc1ccc([I+]c2ccc([N+](=O)[O-])cc2)cc1,109%
9,COc1ccc(N=Nc2ccc(O)c(=O)cc2)cc1,-33.2% (active)
10,CCCCCCOc1ccc(C(=N)N(CCCC)CCCC)c2ccccc12,-49.6% (active)
11,COc1ccc(/C=N/NC(=O)Cn2c(-c3ccc(S(C)(=O)=O)cc3)nc3ccccc32)cc1,161%
12,CCc1cnc2ccccc2c1/C=C/c1ccc(N(C)C)cc1,12.9%
13,COC(=O)N[C@@H](C)CNc1nccc(-c2cn(C(C)C)nc2-c2cc(Cl)cc(NS(C)(=O)=O)c2F)n1,26.6%
14,O=Nc1ccc(O)c2ccccc12,-3.12% (active)
15,[N-]=[N+]=NCC1OC(n2cnc3c(NC(=O)Nc4ccccc4)ncnc32)C2OC(=O)CC12 (stereo not given),87.3%
16,C=C1C(=O)O[C@H]2[C@H]1CC/C(COC(=O)NCCc1cccc(OC)c1)=C\CC[C@@]1(C)O[C@@H]21,6.53% (active)
17,CC(=O)[C@@]12O[C@](C)(c3ccccc3)O[C@@H]1CC1C3CCC4=CC(=O)CC[C@]4(C)C3CC[C@@]12C (stereo not given in full),0.639% (active)
18,COc1ccc(/C=C/C(=O)c2ccc(-n3cc(CN4CCN(c5cc6c(cc5F)c(=O)c(C(=O)O)cn6C5CC5)CC4)nn3)cc2)cc1OC,45.1%
19,C=CC(O)CCC (stereo not given),88.3%
20,O=C(/C=C/c1ccc(Cl)cc1)/C=C/c1cc2ccccc2[nH]c1=O,55.6%

row,SMILES,growth
1,CC(C)(C)CC(C)(C)N(CSc1ccc(Cl)cc1)CSc1ccc(Cl)cc1,-35.3% (active)
2,COc1ccc2c(c1)N(CCO)C1=C(C(=O)OC1)C2c1cccc(Br)c1 (stereo not given),-26.3% (active)
3,NC1(CO)COC(c2ccccc2)OC1 (stereo not given),89.2%
4,CCO/C=C1\SC(=S)N(c2cccc(O)c2)C1=O,100%
5,CCN(CC)CCOc1ccc(C2=C(c3ccccc3)CCc3cc(OC)ccc32)cc1,-54.4% (active)
6,CCOC(=O)c1sc(-c2ccc(OS(=O)(=O)c3cccs3)c(C=O)c2)nc1C,-34.1% (active)
7,O=c1cc(CNc2cc(F)cc(F)c2)c2ccc(I)cc2[nH]1,-32.6% (active)
8,COc1ccc2c(c1)OC(N)=C(C#N)C2c1cc(OC)c(OC)c(OC)c1 (stereo not given),-30.4% (active)
9,C=CCn1c(SCC(=O)Nc2ccc(C(=O)/C=C/c3ccc(Cl)cc3)cc2)nnc1-c1ccc(Cl)c(Cl)c1,56.8%
10,N#Cc1c(Nc2ccc(F)cc2)n[nH]c1-c1cccs1,95.3%
11,C=C(C)[C@@H]1CC[C@]2(COCCCN)CC[C@]3(C)[C@H](CC[C@@H]4[C@@](C)(CCCNCCCN)[C@H](C(=C)C)CC[C@]43C)[C@@H]12,-9.28% [100 µM] (active)
12,Cn1cc(C(=O)c2nc(-c3c[nH]c4ccc(Br)cc34)no2)c2cc(Br)ccc21,82.9%
13,COc1cc(-c2nn(-c3cccc(NC(=O)CCN4CCN(Cc5ccccc5)CC4)c3)cc2-c2ccncc2)ccc1Cl,-5.82% (active)
14,CCOc1ccc2c(c1)c(C)cc(C)[n+]2CC,61.5%
15,O=C1C(=O)N(Cc2ccc(-c3ccccc3)cc2)c2ccc(OC(F)(F)F)cc21,17.7%
16,S=C(Cc1ccc2c(c1)CCCC2)N1CCOCC1,85%
17,CC(=O)OC1CCC2(C)C(CCC3C4CC=C(C(C)=O)C4(C)OC(=O)CC32)C1 (stereo not given),-39.8% (active)
18,COc1ccc(N/C=C/C2=[N+](C)c3ccccc3C2(C)C)c(OC)c1,99.3%
19,Cc1cccc(Cl)c1NC(=O)c1cnc(Nc2cc(N3CCOCC3)cc(N3CCOCC3)c2)s1,45.3%
20,COc1ccc2nc(SCC(=O)Nc3ccccc3C)[nH]c2c1,100%

# Reference: PubChem BioAssay (NCI)
